A3G deaminase: APOBEC3G DNA deaminase inhibitors, primary screen, biochemical, fluorescence, single-stranded DNA substrate, uHTS | DNA dC->dU-editing enzyme APOBEC-3G (Homo sapiens), Q9HC16 | recombinant A3G, ssDNA deamination FAM/TAMRA fluorescence | inhibition, % at 20 µM | 0.28% of 330,000 active | AID 493012, 2011;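 active means inhibition of at least 40% at 20 µM, with no more than 30% in the related APOBEC3A deaminase screen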;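 further: plate controls were DMSO wells with A3G for no effect and wells lacking A3G enzyme for full effect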
NTR1 ag: agonists of human NTR1, primary screen, imaging, U2OS cells, beta-arrestin-GFP, high content; NTR1-U2OS beta-arrestin-GFP spot imaging, agonist mode; activation, % at 20 µM; AID 493036, 2011; 0.17% of 330,000 active;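 active means activation at or above 40% of the spot to cytoplasm intensity ratio, with at least 20 cells analyzed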;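 further: 0% = DMSO without peptide and 100% = 100 nM NTR1 peptide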
Target sequence (P30989 whole entry, looked up): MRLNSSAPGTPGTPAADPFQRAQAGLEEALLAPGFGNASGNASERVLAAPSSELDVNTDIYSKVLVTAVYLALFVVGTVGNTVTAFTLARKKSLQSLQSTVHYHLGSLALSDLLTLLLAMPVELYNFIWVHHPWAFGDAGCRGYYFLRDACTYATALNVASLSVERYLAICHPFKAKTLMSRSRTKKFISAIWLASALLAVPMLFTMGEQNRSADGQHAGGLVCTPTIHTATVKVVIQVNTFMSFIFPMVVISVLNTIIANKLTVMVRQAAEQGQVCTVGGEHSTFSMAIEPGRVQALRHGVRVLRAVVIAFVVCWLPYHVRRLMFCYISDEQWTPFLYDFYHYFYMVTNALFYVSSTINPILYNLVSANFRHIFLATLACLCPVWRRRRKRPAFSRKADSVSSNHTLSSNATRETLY
A3A deaminase: APOBEC3A ssDNA deaminase inhibitors, primary screen, selectivity assay for APOBEC3G inhibitor project, biochemical, FAM/TAMRA oligo cleavage fluorescence; recombinant A3A, FAM/TAMRA ssDNA deamination fluorescence; inhibition, % at 20 µM; 0.41% of 330,000 active; DNA dC->dU-editing enzyme APOBEC-3A (Homo sapiens), P31941; AID 493011, 2011;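 active means at least 40% inhibition at 20 µM here, with at most 30% in a related deaminase screen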;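 further: plate controls were A3A with DMSO for no effect and wells lacking A3A enzyme for full effect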
AHR act: AHR activators, primary screen, cell-based, luminescence, luciferase reporter, human | AHR-responsive luciferase reporter cells | 2.5% of 320,000 active | activation, % at 5 µM | Aryl hydrocarbon receptor (Homo sapiens), P35869; in the data active means activation above about 47%;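 further: 0% = vehicle wells and 100% = reference agonist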
AHR act cf: AHR activators, confirmation, cell-based, luminescence, luciferase reporter, human; shares compounds with AHR act; human cells, AHR-responsive luciferase reporter; activation, % at 9 µM; 87% of 2,300 active; AID 2845, 2010; in the data active means activation above about 49%;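 further: HepG2 hepatoma cells carrying a DRE-driven firefly luciferase reporter; 0% = vehicle wells and 100% = reference agonist wells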
PXR counter: human PXR activators, counter-screen for AHR activator project, cell-based, luciferase luminescence | AID 434939, 2010 | activation, % at 11.6 µM | cell-based PXR reporter | 88% of 2,300 active | shares compounds with AHR act; in the data active means activation above about 11%;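 further: human hepatoma DPX-2 cells expressing full-length human PXR; 0% = DMSO and 100% = reference agonist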
An asterisk follows results filed as active; / = no result shown. Shown are actives, neighbours in structure and some others; about 3.2% of the full set was active somewhere.

SMILES	A3G deaminase	NTR1 ag	A3A deaminase	AHR act	AHR act cf	PXR counter
COc1cccc(OC)c1C(=O)Nc1sc2c(c1C(N)=O)CCN(Cc1ccccc1)C2	-14	2	-6	129*	85*	59*
Cc1cc(C)c2sc(NC(=O)C3CC3)nc2c1	3	4	0	106*	117*	59*
Cc1ccc2[nH]c(-c3ccccc3)cc(=O)c2c1	23	-6	7	135*	34	57*
O=C(NC(=S)Nc1ccccn1)c1cccc([N+](=O)[O-])c1	-5	1	2	11	/	/
COCCCNC1=C(Cl)C(=O)c2ccccc2C1=O	-5	2	-4	4	/	/
Cc1ccc([C@H]2C(C(=O)O)=CC[C@@H](c3ccc(Cl)cc3)N2S(=O)(=O)c2ccc(C)cc2)cc1	1	10	-1	0	/	/
CC(=O)Nc1nc(C)c(CCC2OCCO2)c(=O)[nH]1	-2	-1	-1	1	/	/
Cn1c(NC(=O)CCc2ccccc2)cc(=O)n(C)c1=O	-8	2	-5	149*	109*	24*
O=C(Nc1cc(C(F)(F)F)ccc1N1CCOCC1)c1ccc[n+]([O-])c1	5	-1	5	5	/	/
Nc1c(Cl)cc(-c2csc(NCCc3nc4cc(Cl)c(Cl)cc4n3CCCO)n2)cc1Cl	-13	-2	-7	131*	113*	82*
CC(OC(=O)CCCN=C1NS(=O)(=O)c2ccccc21)C(=O)N(C)c1ccccc1 (configuration not stated)	-9	-1	27	7	/	/
c1ccc2c(c1)CCN(c1nc3ccccc3n3cnnc13)C2	-9	14	0	86*	66*	19*
CCN1CCc2c(OCC(=O)Nc3ccc4c(c3)OCCO4)cccc2C1=O	0	3	-7	10	/	/
N#C/C(=C\c1ccc(N2CCCCC2)o1)C(=O)Nc1cccc(Br)c1	-74	-4	-33	100*	72*	13*
O=c1oc(CCCO)cc2ccc(C#Cc3cccnc3)cc12	5	-1	0	88*	76*	18*
Clc1ccccc1Cn1nnc(-c2cccs2)n1	-3	0	-3	117*	150*	37*
CC(C)c1ccc(NC2CCCN(C(=O)c3cccnc3)C2)cc1 (configuration not stated)	-6	0	-3	47	/	/
Cc1cccc(NS(=O)(=O)c2ccc(C(=O)NCC(c3ccco3)N(C)C)cc2)c1C (configuration not stated)	-4	0	0	1	/	/
O=c1[nH]c(SCc2ccccc2Cl)nc2c1cnn2-c1ccccc1	-13	6	-4	117*	77*	105*
O=C1NC[C@@H](c2ccccc2)OC(=O)[C@@H](Cc2ccc(F)cc2)CC/C=C/C[C@@H]1CC(=O)N(CCO)Cc1ccccc1	-7	5	-1	1	/	/
Cc1[nH][nH]c(=O)c1N=Nc1ccc(Br)c(Cl)c1	4	0	4	85*	128*	11*
C/C(=N\NC(=O)c1ccccc1O)c1ccc(NC(=O)c2ccccc2)cc1	-7	3	-5	/	/	/
CCOc1ccc(CSC(=N)N)cc1	-6	0	-4	3	/	/
COc1cc2c3c(c1)C1(C(=O)N3C(C)(C)C=C2C)C(C#N)=C(N)Oc2cc(O)ccc21 (configuration not stated)	-5	2	-2	93*	39	2
COCCn1c(SCC(=O)Nc2ccccc2OC)nc2c([nH]c3ccccc32)c1=O	-6	6	-4	85*	84*	179*
SMILES	A3G deaminase	NTR1 ag	A3A deaminase	AHR act	AHR act cf	PXR counter
O=C(Nc1ccc2c(c1)OCO2)c1ccc(S(=O)(=O)NCC2CCCO2)cc1 (configuration not stated)	-7	-1	-2	84*	14	21*
Cc1csc(SCC(=O)Nc2ccccc2[N+](=O)[O-])n1	-1	1	5	6	/	/
C/C(=N\NC(=O)c1c[nH]c2ccccc12)c1ccc(C)s1	-2	2	0	92*	126*	59*
CN(C)/C=N/c1nc2nccc(-c3ccc(F)cc3)n2n1	0	-1	3	2	/	/
O=C(COc1cccnc1[N+](=O)[O-])c1c[nH]c2ccccc12	1	2	8	87*	108*	16*
CC(C(=O)Nc1ccccc1Oc1ccccc1)c1ccccc1 (configuration not stated)	-5	1	-1	-1	/	/
O=C(CN1C(=O)NC2(CCCc3ccccc32)C1=O)N1CCCCC1 (configuration not stated)	-9	-1	14	3	/	/
Cc1n[nH]c(C)c1N=Nc1ccc(Br)cc1	-10	0	-4	132*	123*	20*
CC/C(=N\NC(=O)c1c[nH]c2ccccc12)c1cccs1	7	3	0	83*	151*	55*
CC(=O)Nc1nc2c(s1)C(=O)NCCC2	-4	1	-2	2	/	/
COc1ccc(NC(=O)CCCN2C(=O)C(c3ccccc3)Oc3cccnc32)c(OC)c1 (configuration not stated)	-4	0	-3	3	/	/
CN=C(Nc1ccc(Cl)cc1)c1cccc(C(F)(F)F)c1	-8	-1	-1	84*	89*	56*
Cn1nc(C(=O)Nc2ccc3c(c2)OCO3)c2ccccc2c1=O	-4	0	-3	123*	107*	10
O=C(O)CSc1ccc(NC(=O)Nc2ccccc2F)cc1	-6	0	-5	1	/	/
COCCn1c(=O)c2c(nc3n2CC(C)CN3Cc2ccccc2)n(C)c1=O (configuration not stated)	-3	0	-4	3	/	/
CCC(=O)N(NC1=NS(=O)(=O)c2ccccc21)S(=O)(=O)c1ccc(C)cc1	-4	1	2	-2	/	/
O=C1NC(=Nc2ccccc2)S/C1=C/c1cccs1	-5	2	1	116*	120*	32*
CC(=O)c1c(C)nc(-c2ccc(Cl)cc2)nc1NC(=O)C(C)C	0	-1	-2	116*	137*	46*
O=C(NCc1cccnc1)c1ccc(-c2ccccc2[N+](=O)[O-])o1	-8	0	-1	87*	95*	39*
CC(C)(C)OC(=O)N[C@H](/C=C/c1ccccc1)C(=O)OC(C)(C)C	-3	2	7	-1	/	/
NC(=O)c1c(NC(=O)c2ccc(F)cc2)sc2c1CCC2	-2	3	3	174*	100*	37*
Clc1cccc(/C(Cc2nc3ccccc3[nH]2)=N\Nc2ccccc2)c1	1	6	2	102*	96*	43*
O=C(Nc1cccc(NC(=O)c2cccs2)c1)c1ccc2c(c1)OCCO2	-4	-2	-1	17	/	/

From PubChem BioAssay
